# TRHR agonist: qHTS for Small Molecule Agonists and Allosteric Enhancers of Human TRH Receptor: Primary Screen for Agonists. Thyrotropin-releasing hormone receptor (Homo sapiens), P34981. TRHR cells, calcium flux fluo-8, FDSS agonist mode. activation, % at 2 µM. actives 0.18% (n = 360,000). AID 493084, 2011
# Target sequence (P34981 whole entry, looked up): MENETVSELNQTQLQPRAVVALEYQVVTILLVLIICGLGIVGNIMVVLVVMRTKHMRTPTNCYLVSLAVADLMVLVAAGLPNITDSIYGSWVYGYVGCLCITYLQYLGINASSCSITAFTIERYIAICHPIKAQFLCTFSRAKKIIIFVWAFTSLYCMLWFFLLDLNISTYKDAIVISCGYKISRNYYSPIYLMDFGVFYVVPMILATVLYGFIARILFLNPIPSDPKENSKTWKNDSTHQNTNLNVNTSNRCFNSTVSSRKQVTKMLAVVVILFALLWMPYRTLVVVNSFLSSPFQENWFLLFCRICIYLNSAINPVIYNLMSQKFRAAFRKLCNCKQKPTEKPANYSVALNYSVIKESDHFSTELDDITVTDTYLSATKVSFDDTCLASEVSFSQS
#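 Fluo-8-loaded TRHR cells; 10 s baseline, compound added, kinetic Ca2+ fluorescence read 1/s, agonist mode.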
# TRHR enhancer: qHTS for Small Molecule Agonists and Allosteric Enhancers of Human TRH Receptor: Primary Screen for Enhancers; TRHR cells, fluo-8 calcium fluorescence, EC20 TRH enhancement; AID 493056, 2011; actives 0.66% (n = 360,000); Thyrotropin-releasing hormone receptor (Homo sapiens), P34981; enhancement, % at 2 µM; in the data active = enhancement above about 30%
#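 TRHR-expressing cells loaded with fluo-8 calcium dye were read kinetically (ex 480/em 530) during compound addition, then stimulated with an EC20 of TRH (10 nM final). Enhancement of the Gq-mediated intracellular calcium response was scored.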
# D1 antagonist: Antagonist of Human D 1 Dopamine Receptor: qHTS | D(1A) dopamine receptor (Homo sapiens), P21728 | HEK293 TREx D1 cells, calcium flux, dopamine EC80; hits give low values | activity change, negative = inhibition, % at 10 µM | actives 3.2% (n = 360,000) | AID 504652, 2011; in the data active = activity change below about -30%
#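 Allosteric or orthosteric antagonism assessed as attenuation of the calcium response to EC80 dopamine, added 180 s after compound, in induced HEK293 Trex D1 cells loaded with no-wash calcium dye.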
# D1 potentiator: Potentiators of Human D1 Dopamine Receptor: qHTS | D(1A) dopamine receptor (Homo sapiens), P21728 | HEK293 TREx D1 cells, calcium flux, dopamine EC20 potentiation | potentiation, % at 10 µM | AID 504651, 2011 | actives 0.036% (n = 360,000); in the data active = potentiation above about 30%
# D1 ag: Allosteric Agonists of the Human D1 Dopamine Receptor: qHTS; HEK293 T-REx D1 cells, calcium flux, agonist mode; AID 504660, 2011; activation, % at 2 µM; actives 1% (n = 360,000)
#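 Tetracycline-induced HEK293 TREx D1 cells, force-coupled to calcium signalling, were dye-loaded with a no-wash calcium kit. Compound was pin-added after a 10 s baseline. Fluorescence was read kinetically at 1 cycle/s for 180 s, with calcium rises flagged as agonism.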
# A number is an active result; 0 = inactive; - = not tested or not shown. Shown are actives, neighbours in structure and some others; about 4.6% of the full set was active somewhere. Rule as the data show it, unless noted: active = activation above about 30%; inactive = the rest.
SMILES,TRHR agonist,TRHR enhancer,D1 antagonist,D1 potentiator,D1 ag
Cc1ccc(C)c(CNC(=O)C2CCN(c3nc4ccccc4nc3C(F)(F)F)CC2)c1,0,0,0,0,0
CCOC(=O)c1ccc(NC(=O)CCc2nc3cccnc3n2Cc2cccs2)cc1,0,0,0,0,0
Cc1cc2oc(C(=O)Nc3cccc(-c4nc5ccccc5o4)c3)c(C)c2cc1C,0,0,0,0,53.9
CC(C)OP(=O)(c1ccc(N(C)C)cc1)C(Nc1ccccc1)c1ccccc1 (configuration not stated),0,0,-40,0,0
CCOc1cccc(CNCCCSc2nnnn2C)c1,0,0,0,0,0
CNC(=O)c1ccc(NC(=O)COc2ccc(-c3nn(C)c(=O)c4ccccc34)cc2)cc1,0,0,0,0,0
CCN(CC)c1ccc(NC(=O)c2cccn2-c2nnc(N3CCCCC3)s2)c(C)c1,0,0,0,0,0
CCN(CC)C(=O)Oc1ccc2c(c1)O/C(=C\c1ccco1)C2=O,0,0,0,0,0
COC(=O)c1cccc(NC(=O)c2nn(C)c(=O)c3ccccc23)c1,0,40,0,0,0
Cn1c(=O)c2c(nc(SCC(=O)Nc3ccccc3F)n2Cc2ccccc2F)n(C)c1=O,0,0,0,0,0
CCn1cc(S(=O)(=O)c2cccc(Cl)c2)c(=O)c2cc(F)c(N3CCN(C)CC3)cc21,0,0,0,0,0
CCc1ccc(CNc2ncc(-c3cccc(OC)c3)n2C)cc1,0,0,0,0,0
Cc1cc2c(cc1S(=O)(=O)N(CCN(C)C)Cc1ccccc1)OCC(=O)N2,0,0,0,0,0
FC(F)(F)c1cnc2c(c1)[nH]c(=S)n2-c1ccc(Cl)cc1,0,0,0,0,0
CC(C)CNC(=S)N1CCC(Cc2ccccc2)CC1,0,0,-35.8,0,0
CCc1cccc(-n2c(=O)c3cccnc3n2CC(=O)NCc2ccc(C)cc2)c1,0,0,0,0,0
Cc1ccc(F)c(NC(=O)Nc2ccc3snnc3c2)c1,0,0,0,0,0
COc1ccccc1N1CCN(C(=O)Cn2c(=O)nc(-c3ccccc3)c3cc(Cl)ccc32)CC1,0,0,0,0,0
Cn1ccsc1=NC(=O)c1ccccc1F,0,0,0,0,0
Cc1ccc(CCNC(=O)C23CN(Cc4ccccc4)CC2C(c2cccc([N+](=O)[O-])c2)=NO3)cc1 (configuration not stated),0,33.8,0,0,0
Cc1ccc2c(C(=O)CN3CCSCC3)c(C)[nH]c2c1,0,0,-44,0,0
Cc1ccc(C)c(N2CCN(C(=O)C3CCCN(S(=O)(=O)c4ccc5c(c4)oc(=O)n5C)C3)CC2)c1 (configuration not stated),0,0,0,0,0
C[C@@H](NC(=O)c1nc[nH]c1C(=O)N[C@@H](Cc1ccccc1)C(=O)OCc1ccccc1)c1ccccc1,0,0,0,0,0
Cc1cccc(NC(=S)NC2CC3CCC(C2)N3Cc2ccco2)c1 (configuration not stated),0,0,-67.1,0,0
CC(=O)Nc1ccc(S(=O)(=O)N2CCC(C(=O)c3ccc(Cl)cc3)CC2)cc1,0,0,-44,0,0
SMILES,TRHR agonist,TRHR enhancer,D1 antagonist,D1 potentiator,D1 ag
O=c1[nH]c2ccc(S(=O)(=O)N3CCN(S(=O)(=O)c4c(F)cccc4F)CC3)cc2[nH]c1=O,0,0,0,0,0
CCOC(=O)C1CCN(C(=O)Cn2nc(CC)n3c(cc4sccc43)c2=O)CC1,0,30,0,0,0
O=C(CCNS(=O)(=O)c1ccccc1)OCC(=O)c1ccc(F)cc1,0,0,-39.6,0,0
O=C(CNC(=O)c1ccc2cc[nH]c2c1)OC(C(=O)Nc1cc(C(F)(F)F)ccc1Cl)c1ccccc1 (configuration not stated),0,0,0,0,0
O=C(CCNC(=O)c1ccc([N+](=O)[O-])cc1)Nc1ccc(F)cc1,0,0,-38.9,0,0
O=C(NCc1c(Cl)cccc1Cl)c1ccc2nnsc2c1,0,0,-44,0,0
COc1ccc(Cl)cc1NC(=S)N1CCN(c2ccccn2)CC1,0,32,0,0,0
O=C(CCNC(=O)Cn1ccc2ccccc2c1=O)NCCCN1CCN(c2ccc(F)cc2)CC1,0,0,-51.1,0,0
O=c1cc(C(F)(F)F)[nH]c2c(C(F)(F)F)cccc12,0,0,0,0,32
C[C@@H](CSc1ccccc1)CN1CC[C@H](O)CCC1=O,0,0,-31,0,0
O=C(CCn1c(=O)c2cccn2c2cccnc21)NCc1cccc(Br)c1,0,0,0,0,0
O=C(O)c1ccccc1N/N=C/C1=C(N2CCOCC2)C(=C\c2ccccc2)/CC1,0,0,-30.4,0,0
Nc1nonc1-n1nnc(C(=O)N/N=C/c2ccc(F)cc2)c1-c1ccc2c(c1)OCO2,0,0,0,0,0
CCOC(=O)Nc1ccccc1C(=O)Nc1cc(C)cc(C)c1,0,0,0,0,0
COc1cc(OC)c(NC(=O)c2ccccc2F)cc1Cl,0,0,0,0,0
O=C(CSCc1ccccc1Cl)NN=C1CCCCCC1,0,0,0,0,0
Cn1c(SCC(=O)N2CCOCC2)ncc(C(=O)Nc2ccc(F)cc2)c1=O,0,0,-,0,0
CC(C)(C)OC(=O)NCCc1nnc(SCc2ccccc2)o1,0,0,0,0,0
CC(C)CCNC(=O)Cn1cc(S(=O)(=O)Cc2ccc(F)cc2)c2ccccc21,0,0,0,0,0
Cc1ccc(/C=N/NC(=O)c2nnn(-c3nonc3N)c2CN(C)C)o1,0,32,0,0,0
O=C(NC(=S)NNC(=O)c1ccc(Cl)cc1Cl)c1cccnc1,0,0,0,0,0
CCOc1ccccc1N1CCN(C(=O)Nc2cccc(Cl)c2)CC1,0,0,0,0,0
CCOC(=O)c1cc(CC)sc1NC(=O)COC(=O)c1cnccn1,0,0,0,0,0
Oc1ccc(COC2CCCC2)c2cccnc12,0,0,0,0,0
CN(C)c1ccc2nc3c(=O)[nH]c(=O)nc-3n(CC(O)C(O)C(O)CO)c2c1 (configuration not stated),0,0,0,0,46.2
COc1ccc(CSc2ccc(S(=O)(=O)N3CCCCC3)cn2)cc1F,0,0,-41.6,0,0
CCOc1ccccc1N1CCN(C(=O)Nc2ccc(Cl)c(Cl)c2)CC1,0,0,-36,0,0
